The results in this text go back to ChEMBL document CHEMBL1157539, “Thousands of chemical starting points for antimalarial lead identification” (Nature, 2010).

Holding throughout (assay type): functional
The subject of assay [1] is Plasmodium falciparum. The assay is described as follows: GSK_TCMDC: Inhibition of Plasmodium falciparum 3D7 in whole red blood cells, using parasite LDH activity as an index of growth. Test compounds present at 2uM.
For assay [2], the system named is Plasmodium falciparum. The assay is described as follows: GSK_TCMDC: Inhibition of Plasmodium falciparum Dd2 in whole red blood cells, using parasite LDH activity as an index of growth. Test compounds present at 2uM.
In a further assay the test system is HepG2. Put plainly: GSK_TCMDC: Percent inhibition of human HepG2 cell line. Test compounds present at 10uM.

Values joined by “and” are separate entries in the source; they are usually repeats but may differ in a detail not shown here. Equal entries are not always repeated.

With `CCCCCCCc1cc(O)c2c(c1)OC(C)(C)c1ccncc1-2.Cl`, the Inhibition (in general, the drop in the measured response relative to a control, in per cent) in the assay with Plasmodium falciparum [1] was found to be 95%; in the assay with Plasmodium falciparum [2], 52%; in the assay with HepG2, 0%.
For the molecule `NC(=O)c1ccc2[nH]cc(C3CCN(CC4CCC(NC(=O)/C=C/c5ccc(Cl)c(Cl)c5)CC4)CC3)c2c1` (stereo not given), the Inhibition in the assay with Plasmodium falciparum [1] is 100%; with Plasmodium falciparum [2], 26% and 32%; in the assay with HepG2, 0% and 11%.
In the case of `CC[C@H]1C[N+]2([O-])CC[C@@H]1C[C@H]2[C@H](O)c1cc(-c2ccccc2)nc2ccc(OC)cc12`, the results for the Inhibition in the assay with Plasmodium falciparum [1], in the assay with Plasmodium falciparum [2] and in the assay on HepG2 were 99%, 97% and 0%, respectively.
The corresponding values for `O=C(CSc1ccc(Cl)cc1)NC1CCC(CN2CCC(c3c[nH]c4ccccc34)CC2)CC1` (stereo not given) are 95%, 21% and 41%.
Consider `COCCSc1ccc(CC(C)NCC(O)c2cccc(Cl)c2)cc1.Cl` (stereo not given), for which the Inhibition in the assay on Plasmodium falciparum [1] was determined as 97%; with Plasmodium falciparum [2] it was 73%; with HepG2 it was 2%.
The matching figures for `Br.CC(Cc1ccc(CSC(C)C)cc1)NCC(O)c1cccc(Cl)c1` (stereo not given): 98%, 98% and 11%.
`S=C(Nc1ccc2c(c1)OCCO2)NC1CCC(CN2CCC(c3c[nH]c4ccccc34)CC2)CC1` (stereo not given): the Inhibition is 96% and 92% in the assay with Plasmodium falciparum [1]; 1% and 7% in the assay with Plasmodium falciparum [2]; 31% and 32% in the assay with HepG2.
For the molecule `CCCCOC(C(=O)OCC1CCCN1C)(c1ccccc1)c1ccccc1` (stereo not given), the values for the Inhibition with Plasmodium falciparum [1], in the assay with Plasmodium falciparum [2] and in the assay with HepG2 were 100%, 2% and 3%, respectively.
For `CC(=O)C1(c2ccccc2)CCN(CCC(NC(=O)c2cc(C(F)(F)F)cc(C(F)(F)F)c2)c2ccc(Cl)c(Cl)c2)CC1.Cl` (stereo not given), the Inhibition in the assay with Plasmodium falciparum [1] is recorded as 91%; in the assay with Plasmodium falciparum [2], 82%; in the assay on HepG2, 9%.
As for `CCN(CC)CCOC(=O)C(OC)(c1ccccc1)c1ccccc1`, the Inhibition in the assay on Plasmodium falciparum [1] came out at 97%; with Plasmodium falciparum [2] it was 6%; in the assay with HepG2, 0%.
The matching figures for `O=C(/C=C/c1ccc(Cl)c(Cl)c1)Nc1cccc(CN2CCC(c3c[nH]c4ccccc34)CC2)c1`: 99%, 91% and 15%.
Turning to `COc1cc(C=CC(=O)NC2CCC(CN3CCC(c4c[nH]c5ccccc45)CC3)CC2)cc(OC)c1` (stereo not given), the Inhibition with Plasmodium falciparum [1] is 100%; with Plasmodium falciparum [2], 90%; with HepG2, 38%.
The corresponding values for `O.Oc1cccc(C2CCCN(CCc3c[nH]c4ccccc34)C2)c1` (stereo not given) are 93%, 40% and 0%.
The matching figures for `COC(C(=O)OCCC1CCCN1C)(c1ccccc1)c1ccccc1` (stereo not given): 98%, 9% and 6%.
The corresponding values for `Cc1ccc(CC(C)NCC(O)c2cccc([N+](=O)[O-])c2)cc1` (stereo not given) are 97%, 85% and 0%.
Consider `COc1cc(C=CC(=O)N2CCC(CN3CCC(c4c[nH]c5ccccc45)CC3)CC2)cc(OC)c1`, for which the Inhibition with Plasmodium falciparum [1] turned out to be 95%; with Plasmodium falciparum [2] it was 8%; in the assay with HepG2, 19%.
The matching figures for `CN(c1cc(NC(=O)c2ccccc2)ccn1)C1CCN(Cc2cccc(F)c2)CC1.O=C(O)C(F)(F)F`: 92%, 94% and 0%.
`Cc1ccc(CC(C)NC[C@H](O)c2cccc(Cl)c2)cc1` (stereo not given in full): the Inhibition in the assay on Plasmodium falciparum [1] came to 93%; in the assay on Plasmodium falciparum [2], 64%; with HepG2 it was 0%.
The corresponding values for `CC[C@H]1CN2CC[C@H]1C[C@H]2[C@H](O)c1cc(-c2ccc(SC)cc2)nc2ccc(OC)cc12.Cl` are 98%, 99% and 9%.
The corresponding values for `CN1CCC(N(C)c2nccc(N3CCN(Cc4cncn4Cc4ccccc4)CC3)n2)CC1` are 100%, 100% and 15%.
The matching figures for `CCCCCC(C)C(C)c1cc(O)c2c3c(c(=O)oc2c1)CN(Cc1ccccc1)CC3.Cl` (stereo not given): 99%, 47% and 4%.
For the molecule `CCOC(=O)c1c(CN2CCN(C)CC2)n(Cc2ccccc2)c2cc(Br)c(O)cc12`, the Inhibition with Plasmodium falciparum [1] is given as 100%; in the assay with Plasmodium falciparum [2], 46%; with HepG2, 11%.
As to `Cc1ccc(CC(C)NCC(O)c2cccc(Cl)c2)cc1F.Cl` (stereo not given), the Inhibition in the assay with Plasmodium falciparum [1] is recorded as 95%; in the assay with Plasmodium falciparum [2], 88%; in the assay with HepG2 it was 1%.
The corresponding values for `CC[C@H]1CN2CC[C@H]1C[C@@H]2[C@H](O)c1ccnc2ccc(O)cc12` are 94%, 0% and 0%.
`CC(=O)C1(c2ccccc2)CCN(CCC2(c3ccc(Cl)c(Cl)c3)CN(C(=O)CC(C)C)CCO2)CC1` (stereo not given): the Inhibition in the assay on Plasmodium falciparum [1] was determined as 92%; in the assay with Plasmodium falciparum [2], 94%; with HepG2, 7%.
Turning to `COC(=O)c1ccc(CC(C)NCC(O)c2ccccc2Cl)cc1` (stereo not given), the Inhibition in the assay with Plasmodium falciparum [1] was 94%; with Plasmodium falciparum [2], 55%; in the assay with HepG2 it was 1%.
The matching figures for `CCCCCc1cc(O)c2c3c(c(=O)oc2c1)CN(C)CC3`: 100%, 99% and 4%.
The matching figures for `O=C(Cc1cc(=O)oc2cc(O)ccc12)NC1CCC(CN2CCC(c3c[nH]c4ccccc34)CC2)CC1` (stereo not given): 96%, 0% and 5%.
Take `Cl.N[C@@H](CCN1CCC(c2cccc(O)c2)CC1)Cc1ccc(F)c(F)c1`: the results for the Inhibition in the assay with Plasmodium falciparum [1], in the assay with Plasmodium falciparum [2] and with HepG2 were 92%, 0% and 25%, respectively.
The corresponding values for `Cc1[nH]c2ccccc2c1C1=CCN(CCCCC2(C)C(=O)Nc3ccccc32)CC1` (stereo not given) are 94%, 89% and 8%.
